# PubChem BioAssay AID630 (Emory University Molecular Libraries Screening Center, 2007)
# Out of some 88,000 compounds screened, about 260 (0.3%) were called active. What follows is part of a selection rich in actives, with near analogues and random picks from the rest. A number with no mark means an inactive call.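 The calls were made as follows: active = compounds that reduce the energy-transfer binding signal between the protein and its labelled peptide by more than half; inactive = the rest.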
# Biological target: Mothers against decapentaplegic homolog 3 (Homo sapiens) (UniProt P84022)
# Test: blockers of Smad3 binding to FoxH1 – biochemical, TR-FRET, primary screen (AID 630);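 also: 0% = Smad3 plus labelled peptide maximal FRET and 100% = peptide-only background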
# Details: TR-FRET Smad3/Dy647-FoxH1 peptide binding, europium anti-His; at 25 µM; active compounds read high
# Chain of Mothers against decapentaplegic homolog 3 (Homo sapiens) (P84022 whole entry, looked up): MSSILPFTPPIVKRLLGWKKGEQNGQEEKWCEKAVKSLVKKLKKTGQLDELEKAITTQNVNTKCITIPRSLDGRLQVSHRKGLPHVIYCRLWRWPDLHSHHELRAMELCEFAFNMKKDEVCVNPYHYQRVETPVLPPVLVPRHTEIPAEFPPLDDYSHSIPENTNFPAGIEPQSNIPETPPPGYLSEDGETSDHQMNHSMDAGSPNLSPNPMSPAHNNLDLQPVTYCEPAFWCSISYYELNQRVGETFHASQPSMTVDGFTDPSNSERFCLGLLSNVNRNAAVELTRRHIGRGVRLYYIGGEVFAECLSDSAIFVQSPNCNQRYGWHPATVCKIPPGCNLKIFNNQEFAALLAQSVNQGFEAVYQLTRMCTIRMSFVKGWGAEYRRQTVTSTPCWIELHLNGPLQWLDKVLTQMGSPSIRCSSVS
row,SMILES,inhibition
1,COC(=O)c1ccc(NC(=O)c2ccco2)cc1,66.7% [fluorescence artefact?] (active)
2,COc1ccc(N/N=C2/CCCCC2=O)cc1,-1.11%
3,Cn1c2c(c(=O)n(C)c1=O)C(c1cccc([N+](=O)[O-])c1)Nc1ccccc1O2 (stereo not drawn),-10.5%
4,Cc1ccc(S(=O)(=O)NCC(C)NS(C)(=O)=O)cc1 (stereo not drawn),-1.07%
5,Cc1cccc(NC(=O)/C(=C\c2ccco2)NC(=O)c2ccccc2)c1,-5.56%
6,CC1(C)CC(=O)C=C(N2CCCC2)C1,-13.5%
7,Cc1ccnc(NC(=O)c2ccc(NC(=O)c3ccco3)cc2)c1,8.59%
8,CCOC(=O)NC(C(F)(F)F)(C(F)(F)F)P(=O)(c1ccccc1)c1ccccc1,6.78%
9,Cc1cc2cc(CNC(=O)c3cccs3)ccc2[nH]1,4.85%
10,CN(C)c1ccc(CNC2C3CC4CC(C3)CC2C4)cc1 (stereo not drawn),8.16%
11,O=C(c1ccco1)N1CCN(C(=O)C2CCCN(S(=O)(=O)c3cccc4nsnc34)C2)CC1 (stereo not drawn),-9.4%
12,CCOc1ccc(NC(=O)N(CC(C)C)CC(C)C)cc1,3.46%
13,CC(=O)C1=C(C)NC(C)=C(C(C)=O)C1c1cn(-c2ccccc2)nc1-c1cccs1,-6.06%
14,CC(=O)N1CCCc2cc(S(=O)(=O)CCC(=O)N3CCN(c4ccccc4)CC3)ccc21,3.39%
15,CCc1ccccc1NC(=O)CN(C)S(=O)(=O)c1ccc2c(c1)c(=O)n(C)c(=O)n2C,-4.79%
16,COc1ccc(C(=O)CN2C(=O)NC(C)(c3ccc(C)cc3)C2=O)cc1OC (stereo not drawn),0.23%
17,CC(=O)Nc1ccc(OCC(O)CN2CCN(c3ccccc3Cl)CC2)cc1 (stereo not drawn),4.39%
18,CCOc1ccc(NC(=O)C2CCCN(C(=O)Nc3ccccc3)C2)cc1 (stereo not drawn),10.5%
19,Cn1ncc2c(Nc3cccc4ccccc34)ncnc21,2.63%
20,CC(C)(C)C(=O)c1cnc(Nc2ccccc2)s1,-2.94%
21,Cc1cc(C)nc(N2CCN(c3ncnc4c3oc3ccccc34)CC2)n1,2.31%

row,SMILES,inhibition
1,FC(F)(F)c1cnc(Oc2ccccc2-c2nnc(-c3ccc(Cl)cc3)o2)c(Cl)c1,6.7%
2,C[C@H]1O[C@@H](CC(=O)O)Cc2c1c(O)c1c(O)cc(-c3cc(=O)c4c(=O)c5c(c(=O)c=4c3=O)C[C@H](CC(=O)O)O[C@@H]5C)c(O)c1c2O,95.5% (active)
3,Cc1cccc(NC(=O)CSc2nc3c(c(=O)[nH]2)CCCC3)c1C,5.9%
4,CC(C)Nc1ncnc2c1nnn2Cc1ccccc1,-8.78%
5,O=C(O)[C@@H]1CCc2ccc3ccccc3c2[C@H]1c1cccc2ccccc12,-9.06%
6,O=C(O)c1ccc(C(=O)O)c2c(C(=O)O)ccc(C(=O)O)c12,-1.5%
7,c1ccc(C(c2ccccc2)N2CCN(Cc3nnnn3C3CCCCC3)CC2)cc1,-7.75%
8,C=CCC(NCc1ccco1)c1ccc(OC)cc1 (stereo not drawn),2.67%
9,O=C(Nc1ccccc1C(=O)NCCCn1ccnc1)c1ccc(Cl)cc1Cl,-0.02%
10,CC1(CC(=O)O)O[C@@H]2CCCCC[C@H]2O1 (tested in a mixture with another compound),14%
11,O=C(NCC(=O)N(Cc1cccs1)C(C(=O)NC1CCCCC1)c1ccco1)c1cccs1 (stereo not drawn),0.62%
12,COc1ccc(-c2nc3ccccc3n2CCC(C)C)cc1OC,-3.34%
13,O=C(CSCc1ccc(Cl)cc1)N1CCCCC1,-8.93%
14,COc1ccc(S(=O)(=O)N2CCOCC2)c(C)c1C,15.3%
15,N#C/C(=C\c1ccccc1)c1n[nH]c(Cn2cncn2)n1,8.55%
16,Cc1cccc(C(=O)O)c1C[C@@H]1NCC[C@@H]2c3ccccc3N[C@@H]12,8.15%
17,Cc1cc(S(=O)(=O)NC2CCCCC2)ccc1OCC(=O)NCc1cccnc1,8.87%
18,COc1ccc(S(=O)(=O)N/N=C\c2ccc(OC)c(COc3ccc(C)cc3[N+](=O)[O-])c2)cc1,-3.11%
19,COc1ccc(Nc2cc(=O)oc3ccccc23)cc1,1.47%
20,Nn1c(Cc2cccc3ccccc23)nnc1SCC(=O)N1CC(=O)Nc2ccccc21,-9.99%
21,Cc1c(CCO)c(=O)n(-c2ccccc2)n1S(=O)(=O)c1ccc(F)cc1,-23.9%

row,SMILES,inhibition
1,CCC1CCCCN1CCCNC(=O)C1CCC(Cn2c(=O)[nH]c3ccccc3c2=O)CC1 (stereo not drawn),14.2%
2,O=C(O)[C@@H]1CS[C@]2(CCCN(Cc3ccccc3)C2)N1,7.7%
3,Cc1nnc(SCc2nc3ccccc3nc2C)s1,1.94%
4,c1ccc2c(-c3nn4nnnc4c4ccccc34)cccc2c1,1.52%
5,Cc1cc(N/C=C\C(=O)c2ccc(Cl)c(Cl)c2)no1,-20.1%
6,C=C(C)CNC(=S)/N=c1\scc(C)n1CC,91.6% (active)
7,COC(=O)c1ccc(NC(=O)C23CC4CC(C2)CC(n2cnc(Cl)n2)(C4)C3)cc1,4.51%
8,Cc1cc2c(cc1C)NC1=C(N2)O[C@H](c2c[nH]c3ccc(COc4ccccc4)cc23)C1=O,81.3% (active)
9,C=CCN(C(=O)Nc1ccc2oc(C)nc2c1)c1ccccc1,1.13%
10,OC[C@@H]1O[C@H](n2cnc3c(SCc4ccccc4)ncnc32)[C@H](O)[C@H]1O,4.63%
11,O=S(=O)(O)c1ccc(O)c2ncccc12.O=S(=O)(O)c1ccc(O)c2ncccc12.[Zn],63.9% (active)
12,Cc1cccc(-n2c(N)cc(=O)nc2SC(C)C(=O)NC2CCCCC2)c1 (stereo not drawn),5.17%
13,CNC(=O)c1nnc(Cc2ccc(Cl)cc2)o1,-6.06%
14,Clc1ccc(C2=CSC3=Nc4cccc5cccc(c45)N23)cc1,19.6%
15,Cc1nc(NC(=O)C2CCCCC2)sc1C,10.5%
16,Cc1ccc(/C=N/NC(=O)Cn2nc(C)c(Br)c2C)o1,21.4%
17,N#C/C(=C(\O)CCl)c1nnc2n1CCCCC2,0.54%
18,COc1ccc2c(c1)cc1n2CCN=C1NN,17.3%
19,Cc1ccc(-c2nc3ccccc3[nH]2)cc1N,10.8%
20,C=CCN(N=Nc1cccc([N+](=O)[O-])c1)c1cccc([N+](=O)[O-])c1,5.93%
21,O=C(C1=C(O)C(=O)N(Cc2ccccc2)C1c1ccco1)c1ccco1 (stereo not drawn),12.4%
